Compound activity: PubChem BioAssay, National Center for Advancing Translational Sciences (NCATS)
SMN2 splice up = increases expression of the SMN2 splice variant | hit rate 2.8% among 210,000 | Potency, µM (doses to about 46.1 µM), most hits filed as activators | HEK293 SMN2-luciferase splicing reporter, luminescence, 30-36 h; also: nearly all actives have a fitted effect of over 55% in size
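qHTS luciferase splicing reporter: luminescence rises when SMN2 exon 7 is included in transfected HEK293 cells. Compound exposure lasted 30-36 h at 37C, with 4.5 mM final sodium butyrate as control, followed by a ONE-Glo read.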
FLuc modulator = inhibits or activates purified firefly luciferase, miR-21 counter-screen. P08659. purified FLuc, Km substrates, luminescence inhibition. Potency, µM (top dose mostly 57.5 µM), most hits filed as inhibitors. hit rate 6.9% among 360,000; also: nearly all actives have a fitted effect of over 55% in size
Target sequence (P08659 whole entry, looked up): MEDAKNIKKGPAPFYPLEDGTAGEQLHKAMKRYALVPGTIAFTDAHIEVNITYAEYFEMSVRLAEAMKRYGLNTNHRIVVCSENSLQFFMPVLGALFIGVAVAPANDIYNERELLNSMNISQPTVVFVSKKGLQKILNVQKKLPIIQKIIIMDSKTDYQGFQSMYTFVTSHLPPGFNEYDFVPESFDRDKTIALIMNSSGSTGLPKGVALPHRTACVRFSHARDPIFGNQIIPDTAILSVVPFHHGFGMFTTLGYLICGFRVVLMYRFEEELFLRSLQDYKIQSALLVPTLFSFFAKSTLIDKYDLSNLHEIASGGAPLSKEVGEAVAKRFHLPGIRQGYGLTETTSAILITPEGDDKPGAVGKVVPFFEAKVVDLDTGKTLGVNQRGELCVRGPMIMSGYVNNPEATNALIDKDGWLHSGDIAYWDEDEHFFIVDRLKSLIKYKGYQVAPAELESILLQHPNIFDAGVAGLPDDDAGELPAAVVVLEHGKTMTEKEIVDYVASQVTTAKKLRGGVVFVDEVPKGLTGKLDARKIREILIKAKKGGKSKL
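Biochemical qHTS of compounds, final roughly 60 µM downward over six points, against 10 nM purified firefly luciferase using Km concentrations of substrates (10 uM D-luciferin, 10 uM ATP) in Tris acetate pH 7.5 buffer; luminescence output.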
Rab9 promoter act = Rab9 promoter activation; Potency, µM (doses to about 9.22 µM), usual class: activators; Huh7 Rab9 promoter-luciferase reporter, luminescence, 24 h; hit rate 2.8% among 320,000; also: nearly all actives have a fitted effect of over 60% in size
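Rab9 promoter-driven luciferase in stably transfected Huh7 cells; 1500 cells/well rested 2 h, exposed to compound in DMSO for 24 h at 37 °C, 5% CO2. Luminescence read 10 min after adding luciferase reagent at ambient temperature.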
ELG1 DNA repair = ELG1-dependent DNA repair inhibition; HEK293T ELG1-luciferase reporter, luminescence, 16 h; DNA damage induced by 5-fluorouridine; Potency, µM (highest dose often 46.1 µM), actives largely listed as inhibitors; hit rate 2.3% among 330,000; AID 504467; also: nearly all actives have a fitted effect of over 55% in size
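Cells (2,000 per well) received 5-fluorouridine plus test compound or DMSO and were incubated 16 hr at 37 °C, 5% CO2. Luciferase activity was read by luminescence 30 min after ONE-Glo addition; signal suppression marked inhibition of damage-induced ELG1 function.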
ELG1 genotoxic = genotoxicity induction in ELG1-luciferase HEK293T cells; hit rate 1.3% among 330,000; Potency, µM (highest dose often 46 µM), most hits filed as activators; HEK293T ELG1-luciferase reporter, luminescence, 16 h; also: nearly all actives have a fitted effect of over 60% in size
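DMSO vehicle served as control against compound-treated ELG1-luciferase HEK293T cells; exposure lasted 16 hr at 37 °C and 5% CO2, followed by ONE-Glo luminescence detection after 30 min.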
NPC1 prom act = activators of NPC1 promoter; hit rate 2.4% among 320,000; Potency, µM (top dose mostly 9.22 µM), actives largely listed as activators; Huh7 NPC1 promoter luciferase reporter, 24 h; also: nearly all actives have a fitted effect of over 60% in size
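Compounds in DMSO were transferred onto Huh7 NPC1-luciferase reporter cells pre-incubated 2 h; after 24 h at 37 °C, Amplite reagent was dispensed and luminescence recorded 10 min later.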
A number is an active result; [ ] = another dose, or the depositor's remark. Only some compounds are listed: those with a hit (about 9.2% of all), similar ones and a draw of the others. Calls follow the shape of the dose curve; as a rule, active = well fitted curve in the direction sought with a large enough effect; inconclusive = small, poorly fitted or top-dose-only effect, or another doubt; inactive = no such curve, though single readings can be large; an effect the other way counts as inactive or inconclusive.

Results for CC(=O)Nc1ccc(NC(=O)C(C)OC(=O)CNS(=O)(=O)c2cccc(Cl)c2)cc1 (stereo not given) ?
SMN2 splice up: inactive; FLuc modulator: inactive; Rab9 promoter act: inactive; ELG1 DNA repair: inactive; ELG1 genotoxic: inactive; NPC1 prom act: inactive

How did O=C(Nc1ccncc1)c1cccc(F)c1 do in these assays?
SMN2 splice up: inactive; FLuc modulator: inactive; Rab9 promoter act: inactive; ELG1 DNA repair: inactive; ELG1 genotoxic: inactive; NPC1 prom act: inactive

How did Cc1cc(C)c2c(N)c(C(=O)N/N=C/c3ccccc3)sc2n1 do in these assays?
FLuc modulator: 3.4µM; Rab9 promoter act: 1.8µM; ELG1 DNA repair: inconclusive; ELG1 genotoxic: inconclusive; NPC1 prom act: 1.8µM

What do the screens show for `CCCOc1ccccc1C1NC(=O)NC(C)=C1C(=O)OCc1ccccc1` (stereo not given)?
FLuc modulator: inactive; Rab9 promoter act: inactive; ELG1 DNA repair: 16µM; ELG1 genotoxic: inactive; NPC1 prom act: inactive

What do the screens show for `COc1ccc(Nc2nc(N)nc(CSc3nccn3C)n2)cc1`?
FLuc modulator: 21µM; Rab9 promoter act: 1.8µM; ELG1 DNA repair: inconclusive; ELG1 genotoxic: inconclusive; NPC1 prom act: 1.4µM

Results for COc1ccc(C(=O)Nc2nc(C)c(C(=O)N(C)C)s2)cc1OC ?
SMN2 splice up: inconclusive; FLuc modulator: 13.5µM; Rab9 promoter act: inactive; ELG1 DNA repair: inconclusive; ELG1 genotoxic: inconclusive; NPC1 prom act: inactive

Results for O=C(Cn1ncc2c(=O)oc3ccccc3c21)N1CCN(c2ccc(Cl)cc2)CC1 ?
SMN2 splice up: inactive; FLuc modulator: inactive

Results for CN(C(=O)c1cccc(NC(=O)c2ccco2)c1)c1ccccc1 ?
FLuc modulator: inactive; Rab9 promoter act: inactive; ELG1 DNA repair: inconclusive; ELG1 genotoxic: inactive; NPC1 prom act: inactive

Results for N#CC1=C(N)Oc2n[nH]c(-c3ccccc3)c2C12C(=O)Nc1ccccc12 (stereo not given) ?
SMN2 splice up: 5.6µM; FLuc modulator: inactive; Rab9 promoter act: inactive; ELG1 DNA repair: inactive; ELG1 genotoxic: inactive; NPC1 prom act: inactive

Results for CCn1c(C)nc2cc(C(=O)NN=C(C)c3ccc(C#N)cc3)ccc21 ?
ELG1 DNA repair: inactive; ELG1 genotoxic: inactive

How did Cc1cccc(NC(=O)Nc2ccc3c(c2)CCC3)c1 do in these assays?
FLuc modulator: 3.01µM; Rab9 promoter act: 1.78µM; ELG1 DNA repair: inconclusive; ELG1 genotoxic: inconclusive; NPC1 prom act: 2µM

How did Cc1cccc(NC(=O)c2ccc(-n3cnc4cccnc43)cc2)c1C do in these assays?
FLuc modulator: inactive

What do the screens show for `CCc1ccc(NC(=O)c2ccc(F)c(S(=O)(=O)N3CCN(c4ccc(OC)cc4)CC3)c2)cc1`?
FLuc modulator: inactive

How did Cc1ccc(CNC(=O)CCCCCn2c(=O)c3sccc3n(CC(=O)N(C)c3ccccc3)c2=O)cc1 do in these assays?
SMN2 splice up: inactive; FLuc modulator: inconclusive

Results for CN(C)/C=N/c1sc2c(c1C(N)=O)CCCC2 ?
SMN2 splice up: inactive; FLuc modulator: inactive; Rab9 promoter act: inactive; ELG1 DNA repair: inactive; ELG1 genotoxic: inactive; NPC1 prom act: inactive

How did Cc1cccc(C2c3[nH]c4ccccc4c3CCN2C(=O)Cc2nc(-c3ccccc3)n[nH]2)n1 (stereo not given) do in these assays?
FLuc modulator: inactive; Rab9 promoter act: inactive; ELG1 DNA repair: 18µM; ELG1 genotoxic: inactive; NPC1 prom act: inactive

Results for CSc1ccc(/C=N/N2CCN(C)CC2)cc1 ?
SMN2 splice up: 18µM; FLuc modulator: 21µM; Rab9 promoter act: 3.2µM; ELG1 DNA repair: inconclusive; ELG1 genotoxic: inactive; NPC1 prom act: inconclusive

How did CCN(C(=O)c1ccccc1F)c1nc(-c2ccc(OC)cc2)cs1 do in these assays?
FLuc modulator: 8.5µM; Rab9 promoter act: 2µM; ELG1 DNA repair: inconclusive; ELG1 genotoxic: inconclusive; NPC1 prom act: 3.2µM

Results for Cc1occc1C(=O)Nc1ccc2ccccc2c1 ?
SMN2 splice up: 11µM; FLuc modulator: 3.4µM; Rab9 promoter act: 2.5µM; ELG1 DNA repair: inconclusive; ELG1 genotoxic: inconclusive; NPC1 prom act: 1.4µM

Results for N#CCCN(C(=O)COC(=O)CNC(=O)c1ccc(-c2ccccc2)cc1)c1ccc(F)cc1 ?
FLuc modulator: 23.9µM; Rab9 promoter act: inactive; ELG1 DNA repair: inactive; ELG1 genotoxic: inactive; NPC1 prom act: inactive

What do the screens show for `Cc1nnc(NC(=O)c2ccc(S(=O)(=O)N(C)Cc3ccccc3)cc2)o1`?
SMN2 splice up: inactive; FLuc modulator: inactive; Rab9 promoter act: inactive; ELG1 DNA repair: inactive; ELG1 genotoxic: inactive; NPC1 prom act: inactive

Results for CCCCOc1ccc(-c2csc(N)n2)cc1[N+](=O)[O-] ?
SMN2 splice up: 12.6µM; FLuc modulator: 3.79µM; Rab9 promoter act: 2.82µM; ELG1 DNA repair: inconclusive; ELG1 genotoxic: inconclusive; NPC1 prom act: 2.51µM

What do the screens show for `CC(C)C(=O)Nc1ccc(NC(=O)c2cccc(F)c2)cn1`?
SMN2 splice up: inactive; FLuc modulator: inconclusive; Rab9 promoter act: 2.8µM; ELG1 DNA repair: inconclusive; ELG1 genotoxic: inconclusive; NPC1 prom act: inactive

How did c1ccc(C2CSc3ccccc3N2)cc1 (stereo not given) do in these assays?
FLuc modulator: 21µM; Rab9 promoter act: inactive; ELG1 DNA repair: inconclusive; ELG1 genotoxic: inconclusive; NPC1 prom act: inconclusive

How did CCOc1ccc(C=Nc2cccc3ncccc23)cc1 do in these assays?
SMN2 splice up: inactive; FLuc modulator: 21µM; Rab9 promoter act: inactive; ELG1 DNA repair: inactive; ELG1 genotoxic: inactive; NPC1 prom act: inactive

What do the screens show for `CCNC(=O)Nc1nc2ccccc2s1`?
SMN2 splice up: 14.1µM; FLuc modulator: 23.9µM; Rab9 promoter act: inconclusive; ELG1 DNA repair: inconclusive; ELG1 genotoxic: inconclusive; NPC1 prom act: 3.98µM

Results for Cc1ccc(NC(=O)c2scc3c2CCCC3)cc1 ?
SMN2 splice up: 1.4µM; FLuc modulator: 0.48µM; Rab9 promoter act: 1.8µM; ELG1 DNA repair: inconclusive; ELG1 genotoxic: 1.8µM; NPC1 prom act: 4µM

What do the screens show for `COC(=O)C1CCN(S(=O)(=O)CCNC(=O)c2ccc3c(c2)OCO3)CC1`?
FLuc modulator: inactive; Rab9 promoter act: inactive; ELG1 DNA repair: inactive; ELG1 genotoxic: inactive; NPC1 prom act: inactive

What do the screens show for `Cc1cc(=O)oc2cc(NC(=O)C(C)Oc3cccc(Cl)c3)ccc12` (stereo not given)?
FLuc modulator: inactive; Rab9 promoter act: inactive; ELG1 DNA repair: inconclusive; ELG1 genotoxic: inactive; NPC1 prom act: inactive

Results for CCCCCC(=O)Nc1ccc(C(=O)COC(=O)c2ccccn2)cc1 ?
FLuc modulator: inactive; Rab9 promoter act: inactive; ELG1 DNA repair: inconclusive; ELG1 genotoxic: inactive; NPC1 prom act: inactive
